The list is not random: actives were taken first. Their share in the collection is about 4.1%.
ssDAF-12 act: S. stercoralis DAF-12 activation, primary screen; activation, % at 6.8 µM; hit rate 1% among 370,000; HEK293 ssDAF-12/GRIP1 lit1-tk-luc reporter, luminescence; % of 3 µM dafachronic acid response;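 active means activation above the mean over all tested compounds plus 3 SD, cut at about 0.9% in these data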
hgDAF-12 ag: hgDAF-12 agonism, primary luciferase screen; HEK293 GAL4-hgDAF12 UAS-luciferase reporter, agonist luminescence; normalized to butyrate control; activation, % at 6.8 µM; hit rate 1.8% among 370,000; AID 687014;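 active means activation above a cutoff set at the mean of all screened compounds plus 3 SD, cut at about 10% in these data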
DAX1 inh-1: inhibitors of DAX1 repression of SF-1 activated StAR promoter | HEK293T StAR-luciferase reporter, SF-1/DAX-1 repression relief | hit rate 1.1% among 370,000 | inhibition, % at 6.8 µM;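 active means inhibition above the mean over all tested compounds plus 3 SD, cut at about 3.6% in these data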;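 further: higher inhibition means more luminescence from relief of DAX-1 repression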
hcDAF12 agonist: activates DAF-12 receptor from parasite H. contortus. AID 652067. HEK293 hcDAF-12 lit1-tk-luc reporter, luminescence; 0% DMSO, 100% Δ7-dafachronic acid. activation, % at 6.8 µM. hit rate 1.4% among 370,000;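 active means activation above the mean of all tested compounds plus 3 SD, cut at about 5.5% in these data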
DAX1 inh-2: inhibitors of human orphan nuclear receptor DAX1 (NR0B1) | HEK293 Gal4-DAX1 luciferase reporter, luminescence | P51843 | inhibition, % at 6.75 µM | hit rate 0.99% among 340,000;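 active means inhibition above the mean over all tested compounds plus 3 SD, cut at about 4.2% in these data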;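 further: inhibition shows as a rise in luminescence from relieved DAX1 repression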
DAX1 inh confirm: NR0B1 (human) inhibition, confirmation. AID 652134. shares compounds with DAX1 inh-1. hit rate 87% among 2,400. HEK293T StAR-promoter luciferase reporter, SF-1/DAX-1 repression. inhibition, % at 6.8 µM;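 active means inhibition above the average of every tested compound plus 3 SD, cut at about 3.8% in these data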;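 further: active compounds raise luminescence by relieving repression of the StAR reporter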
Target sequence (P51843 whole entry, looked up): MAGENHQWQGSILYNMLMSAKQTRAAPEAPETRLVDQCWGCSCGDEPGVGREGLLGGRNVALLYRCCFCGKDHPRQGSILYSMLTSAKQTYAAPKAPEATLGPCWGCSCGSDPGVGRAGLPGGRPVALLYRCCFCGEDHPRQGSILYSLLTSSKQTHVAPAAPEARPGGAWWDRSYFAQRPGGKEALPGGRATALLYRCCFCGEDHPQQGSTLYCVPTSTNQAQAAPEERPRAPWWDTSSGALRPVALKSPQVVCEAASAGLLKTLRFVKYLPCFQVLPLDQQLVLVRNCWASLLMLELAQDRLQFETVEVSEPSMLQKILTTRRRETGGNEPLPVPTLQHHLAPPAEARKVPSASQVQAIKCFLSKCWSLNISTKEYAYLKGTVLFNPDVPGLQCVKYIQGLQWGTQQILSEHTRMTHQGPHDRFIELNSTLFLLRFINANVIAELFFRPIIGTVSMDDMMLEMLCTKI
SF1 AF2mut Luc: nonselective inhibitor or artifact in SF-1 mutant DAX1 counter-screen; hit rate 78% among 2,400; HEK293 StAR-luciferase, SF-1 AF2 mutant, luminescence; shares compounds with DAX1 inh-1; inhibition, % at 6.8 µM;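 active means inhibition above the mean of all tested compounds plus 3 SD, cut at about 3% in these data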
Each line names hits and unclear results; the compound was inactive in the other large screens (follow-up assays come after a bar, where shown).

CC(C)(C)OC(=O)N/N=C\C=C\c1ccc2c(c1)OCO2	hgDAF-12 ag 13
COc1ccc(S[C@]2(C(=O)N3CCOCC3)CC(=O)N(C(=O)CCc3ccccc3)[C@@H]2c2ccc(OC)cc2)cc1	none (no result: DAX1 inh-2)
CNc1cc(-c2ccc(OC)c(OC)c2)ncn1	hgDAF-12 ag 12.3, DAX1 inh-1 5.3 (no result: DAX1 inh-2) | DAX1 inh confirm 9.5 | SF1 AF2mut Luc 4.8
CC(C)(C)c1nc(SCC(=O)c2ccccc2)c2ccccc2n1	none
C[C@H]1[C@@H](OC(=O)NCc2cccnc2)CC[C@@]23CCCN2C(=O)CCC[C@@H]13	none (no result: DAX1 inh-1, DAX1 inh-2)
O=C1CCC(=O)N(O)CCCCCNC(=O)CCC(=O)N(O)CCCCNC(=O)CCC(=O)N(O)CCCCCN1	DAX1 inh-2 5.3
O=S(=O)(CC1NCc2cc(F)ccc21)NCCc1ccccc1 (configuration not stated)	none (no result: DAX1 inh-2)
Fc1ccc(N/N=C/c2ccncc2)c(F)c1	none
CC(C)(C)OC(=O)n1cc(-c2ccccc2)c2c(-c3ccccc3)c(O)ccc21	none (no result: DAX1 inh-2)
COc1ccc(Nc2nc3ccccc3s2)cc1	hgDAF-12 ag 27, DAX1 inh-1 5.5, DAX1 inh-2 4.3 | DAX1 inh confirm 12 | SF1 AF2mut Luc 7.3
COC(=O)[C@]12C[C@H](CC(=O)NCCCN3CCCC3=O)C(=O)N(Cc3ccc(Cl)cc3Cl)C1=C[C@H](C(C)(C)C)O[C@@H]2C	none (no result: DAX1 inh-2)
Cc1cc(C)c2nc(N3CCN(C(=O)c4ccco4)CC3)sc2c1	DAX1 inh-1 5.0 | DAX1 inh confirm 4.4 | SF1 AF2mut Luc inactive
CCCc1c(-c2ccc(Cl)cc2)ncn1Cc1cccc(-c2ccccc2)c1	none (no result: DAX1 inh-2)
Cc1ccc(C2CCC3(CCC(=O)N3CCOC(=O)Nc3ccc(F)cc3)CC2)cc1 (configuration not stated)	none (no result: DAX1 inh-2)
C=CCN(CC#Cc1cccnc1)Cc1ccc(OC)cc1OC	none (no result: DAX1 inh-2)
O=C(c1cccs1)N1CCN(C(=O)c2cn(-c3ccccc3)nc2-c2ccccc2)CC1	DAX1 inh-1 7.7 | DAX1 inh confirm 5.8 | SF1 AF2mut Luc 3.4
CCCCCC1(C)NC(=S)N(c2ccccc2)N1 (configuration not stated)	none
O=C(COC(=O)/C=C/c1ccc(Cl)cc1)NC1CCCCCC1	DAX1 inh-1 4.8 | DAX1 inh confirm inactive | SF1 AF2mut Luc inactive
COc1ccccc1OCC(=O)NNC(=O)CSC(=S)N1CCCC1	DAX1 inh-1 5.1 | DAX1 inh confirm inactive | SF1 AF2mut Luc inactive
COc1cccc(C(NC(C)=O)c2nc(-c3ccc(F)cc3OC)cs2)c1 (configuration not stated)	DAX1 inh-1 5.8 (no result: DAX1 inh-2) | DAX1 inh confirm 6.6 | SF1 AF2mut Luc 3.3
Clc1cncc(Cl)c1N/N=C/c1ccccc1	none
COc1ccc(C(C(=O)NC2CCCC2)n2c(CSCCOc3ccccc3)nc3ccccc32)cc1 (configuration not stated)	none (no result: DAX1 inh-2)
C=CCOn1c(=O)c(-c2ccccc2)[n+]([O-])c2ccccc21	none
COc1ccccc1-c1nnc2n1N=C(c1ccc3c(c1)OCO3)CS2	DAX1 inh-1 4.7 (no result: DAX1 inh-2) | DAX1 inh confirm 10.9 | SF1 AF2mut Luc inactive
O=C(NC1CCC1)c1ccc(C#Cc2cccc(F)c2)cn1	none (no result: DAX1 inh-2)
Cc1ccc(Cn2cc(CN3CC(N4CCN(C5CCN(C)CC5)CC4)CS3(=O)=O)nn2)cc1 (configuration not stated)	DAX1 inh-1 4.7 (no result: DAX1 inh-2) | DAX1 inh confirm inactive | SF1 AF2mut Luc 4.1
COc1cc(C(=O)NCCC(=O)NC(C)C)cc(OC)c1OC	DAX1 inh-1 5.3 | DAX1 inh confirm inactive | SF1 AF2mut Luc inactive
S=C(NCCc1ccccc1)Nc1ncccn1	DAX1 inh-1 5.5 | DAX1 inh confirm 3.9 | SF1 AF2mut Luc inactive
Cc1ccc(S(=O)(=O)Nc2ccccc2C(C(=O)OC(C)(C)C)C(=O)OC(C)(C)C)cc1	none (no result: DAX1 inh-2)
COc1ccc(OC)c(-c2nnc3n2N=C(c2ccc(OC)c(OC4CCOC4)c2)CS3)c1 (configuration not stated)	DAX1 inh-1 4.9 | DAX1 inh confirm 19.4 | SF1 AF2mut Luc inactive
O=C(c1cccc(S(=O)(=O)N2CCCCC2)c1)N1CCc2ccccc21	hcDAF12 agonist 5.9
O=C(CSc1n[nH]c(=O)n1C1CC1)Nc1ccccc1	DAX1 inh-1 11 | DAX1 inh confirm inactive | SF1 AF2mut Luc inactive
O=C(NCCc1cccc(Cl)c1)c1ccc2c(c1)OCO2	DAX1 inh-1 11.2, hcDAF12 agonist 5.6 | DAX1 inh confirm 13.4 | SF1 AF2mut Luc 6.8
C=C1CCCC2OC(CC3=CC4/C(C)=C/CC(C)CC(/C=C(\C)C(O)C5CC(O)C(O)C(CCC(O)/C=C/C(C)=C/CCC6=NCCC(C3)C64C)O5)OC(=O)CC3OC(C(O)C1)C(O)C3O)CC(O)C2O (configuration not stated)	DAX1 inh-1 7.9, hcDAF12 agonist 5.8 (no result: DAX1 inh-2) | DAX1 inh confirm 11.4 | SF1 AF2mut Luc inactive
O=C(C1CC(=O)N(C2CCCCC2)C1)N1CCc2ccccc21 (configuration not stated)	hcDAF12 agonist 6.2
COc1ccc2[nH]c(-c3ccccc3)cc2c1	hcDAF12 agonist 6.1, DAX1 inh-2 4.2
O=C1/C(=C/c2ccc(S(=O)(=O)O)cc2S(=O)(=O)O)CCc2ccccc21	none (no result: DAX1 inh-2)
COc1ccc(CNC(=O)COc2cc3c(c4oc(=O)cc(C)c24)CCC(C)(C)O3)c(OC)c1	none (no result: DAX1 inh-2)
C[C@@H]1COc2cccc(NC3CC3)c2S(=O)(=O)N1	none (no result: DAX1 inh-2)
O=c1ncccn1C1OC(CO)C(O)C1O (configuration not stated)	none (no result: DAX1 inh-2)
Cc1[nH]c2ccc(C(=O)N3CCCCC3)cc2c1C	hgDAF-12 ag 11, DAX1 inh-1 6.3 | DAX1 inh confirm 9.5 | SF1 AF2mut Luc 3.6
COc1cccc(OCc2nc3ccccc3[nH]2)c1	DAX1 inh-1 5.5 | DAX1 inh confirm 6.3 | SF1 AF2mut Luc 7.0
O=C(Nc1ccc(CN2CCOCC2)cc1)c1ccc(F)cc1	none
COc1ccccc1NC(=O)Nc1ccc2c(c1)nc(C)n2C	hgDAF-12 ag 13.1, DAX1 inh-1 6.0 | DAX1 inh confirm 17.5 | SF1 AF2mut Luc 9.7
CC(=O)NC(Cc1ccccc1)P(=O)(O)O (configuration not stated)	none (no result: DAX1 inh-2)
CCCCCCN1CCS(=O)(=O)N(Cc2ccc(OC)cc2)C(C(=O)OC)C1 (configuration not stated)	none (no result: DAX1 inh-2)
CC1=C(C(=O)Nc2ccc(CC(=O)NCc3ccc(OC(C)C)cc3)cc2)SCCO1	ssDAF-12 act 1.0, DAX1 inh-1 15, hcDAF12 agonist 5.9 | DAX1 inh confirm 23 | SF1 AF2mut Luc inactive
Nc1ccc(-c2nc3ccccc3[nH]2)cc1	hgDAF-12 ag 11, DAX1 inh-1 5.2 | DAX1 inh confirm 9.9 | SF1 AF2mut Luc 6.8
Nc1[nH]c(C(=O)c2ccc(Br)cc2)c(-c2ccc(Br)cc2)c1C(=O)NCCc1c[nH]c2ccccc12	none (no result: DAX1 inh-2)
NC(=O)c1ccccc1N/C=C/C(=O)c1ccc(F)cc1	hgDAF-12 ag 11, DAX1 inh-1 5.2 | DAX1 inh confirm 9.7 | SF1 AF2mut Luc 6.4
COc1cc(F)ccc1-c1csc(C(C)(O)c2ccccc2)n1 (configuration not stated)	none (no result: DAX1 inh-2)
Cc1ccc(Nc2nc(CSc3nnnn3C)cs2)cc1	hgDAF-12 ag 11
Cn1c(=O)[nH]c(=O)c2c1nc(Br)n2C/C=N/Nc1ccccc1	DAX1 inh-1 3.7
CSCc1ccc(C(=O)NCc2ccc(C)cc2)cc1	none
COc1ccccc1NC(=O)Nc1ccc2c(c1)CCC2	DAX1 inh-1 8.1 | DAX1 inh confirm 6.3 | SF1 AF2mut Luc 4.9
CCOC(=O)C1CCCN(CC(=O)Nc2cc(C)cc(C)c2)C1 (configuration not stated)	none
Cc1ccccc1CN1[C@@H](C)[C@H](c2ccccc2)Oc2cccc(N3CCCC(C)C3)c2S1(=O)=O (some centres not stated)	none (no result: DAX1 inh-2)
CC(=O)Nc1nc2cc3c(cc2s1)OCCO3	ssDAF-12 act 1.3, hgDAF-12 ag 10.5, DAX1 inh-1 5.8 | DAX1 inh confirm 11.5 | SF1 AF2mut Luc 6.0
Nc1cnn(C2OC(CO)C(O)C2O)c(=O)n1 (configuration not stated)	DAX1 inh-1 4.6 | DAX1 inh confirm 6.8 | SF1 AF2mut Luc inactive
C/C=C/C(=O)N1CCC(C(=O)NCC2COc3ccccc3O2)CC1 (configuration not stated)	none (no result: DAX1 inh-2)
Cc1ccc(CNC(=O)OC(C)(C)C)c(/C=C/S(=O)(=O)NCc2ccc(F)cc2)c1	none (no result: DAX1 inh-2)
